ELG1 genotoxic: inducers of genotoxicity in HEK293T ELG1-luciferase cells. 330,000 tested, 1.3% active. AID 504466. Potency, µM (top dose mostly 46 µM), without a hit: top-dose activity change, positive = activation, hits mostly activators. HEK293T ELG1-luciferase reporter, luminescence, 16 h; note: % of control where 0% means no effect; nearly all actives have a fitted effect of over 60% in size
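Cells (2,000/well) expressing the ELG1-luciferase fusion are dosed by pin tool and kept 16 hr at 37 °C, 5% CO2. Signal comes from ONE-Glo luciferase reagent after 30 min at room temperature.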
FLuc modulator: inhibits or activates purified firefly luciferase, miR-21 counter-screen. Potency, µM (series often up to 57.5 µM), for the others: at the top dose activity change, negative = inhibition, actives largely listed as inhibitors. purified FLuc, Km substrates, luminescence inhibition. 360,000 tested, 6.9% active. AID 588342;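 note: plate controls were vehicle for no effect and reference inhibitor for full effect; nearly all actives have a fitted effect of over 55% in size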
Target sequence (P08659 whole entry, looked up): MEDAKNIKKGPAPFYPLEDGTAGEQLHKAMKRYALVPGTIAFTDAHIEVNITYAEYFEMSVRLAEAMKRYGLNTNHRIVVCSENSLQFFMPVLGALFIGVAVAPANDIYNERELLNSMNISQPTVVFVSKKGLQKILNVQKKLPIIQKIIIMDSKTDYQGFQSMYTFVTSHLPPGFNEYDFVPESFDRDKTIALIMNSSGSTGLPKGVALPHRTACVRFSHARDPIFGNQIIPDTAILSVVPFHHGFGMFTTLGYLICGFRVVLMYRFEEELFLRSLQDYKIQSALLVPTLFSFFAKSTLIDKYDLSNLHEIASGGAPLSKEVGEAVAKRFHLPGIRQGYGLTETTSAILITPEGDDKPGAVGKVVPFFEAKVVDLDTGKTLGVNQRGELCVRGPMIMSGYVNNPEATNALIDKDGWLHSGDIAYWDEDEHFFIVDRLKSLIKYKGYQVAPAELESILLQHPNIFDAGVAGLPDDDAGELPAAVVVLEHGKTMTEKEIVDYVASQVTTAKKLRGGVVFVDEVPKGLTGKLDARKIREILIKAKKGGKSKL
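Purified P. pyralis luciferase, 10 nM final, with Km-level 10 uM D-luciferin and 10 uM ATP in 50 mM Tris acetate pH 7.5, 10 mM Mg acetate, 0.01% Tween-20, 0.05% BSA; 6-point qHTS titration about 60 µM downward; luminescence read.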
SMN2 splice enh: enhancers of SMN2 splice variant expression; HEK293 SMN2-luciferase splicing reporter, luminescence, 30-36 h; Potency, µM (series often up to 46.1 µM), for inactives: at the top dose activity change, positive = activation, most hits filed as activators; 210,000 tested, 2.8% active; AID 1458; note: % of control where 0% means no effect; nearly all actives have a fitted effect of over 55% in size
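qHTS luciferase splicing reporter: luminescence rises when SMN2 exon 7 is included in transfected HEK293 cells. Compound exposure lasted 30-36 h at 37C, with 4.5 mM final sodium butyrate as control, followed by a ONE-Glo read.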
NPC1 promoter act: activators of NPC1 promoter; Huh7 NPC1 promoter luciferase reporter, 24 h; Potency, µM (series often up to 9.22 µM), for inactives: at the highest dose activation, actives largely listed as activators; 320,000 tested, 2.4% active; AID 485313; note: % of control where 0% means no effect; nearly all actives have a fitted effect of over 60% in size
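In 1536-well qHTS, Huh7 cells harboring an NPC1 promoter–luciferase construct received compound for 24 h; activation was quantified by luminescence following luciferase reagent addition.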
Rab9 promoter act: Rab9 promoter activation. Huh7 Rab9 promoter-luciferase reporter, luminescence, 24 h. Potency, µM (highest dose often 9.22 µM), for inactives: at the top dose activation, negative = inhibition, usual class: activators. 320,000 tested, 2.8% active. AID 485297; note: % of control where 0% means no effect; nearly all actives have a fitted effect of over 60% in size
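Steps: seed 1500 Huh7 Rab9-luc cells per well, rest 2 h at 37 °C; add compound in DMSO; incubate 24 h; add luciferase reagent, 10 min ambient; read luminescence.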
Numbers without * were called inactive; ? = inconclusive; . = not tested or not shown; [ ] = another dose, or the depositor's remark. Shown are actives, neighbours in structure and some others; about 7.5% of the full set was active somewhere. Calls come from the whole dose curve; as a rule, active = well fitted curve in the direction sought with a large enough effect; inconclusive = small, poorly fitted or top-dose-only effect, or another doubt; inactive = no such curve, though single readings can be large; an effect the other way counts as inactive or inconclusive. Potency is the fitted concentration of half-maximal effect.

SMILES	ELG1 genotoxic	FLuc modulator	SMN2 splice enh	NPC1 promoter act	Rab9 promoter act
COc1ccc(/C=N/NC(=O)c2cc(C)n(-c3ccccc3)c2C)cc1OC	7%	8.5µM*	17%	-20%	22%
O=C(/C=C/c1ccc(Br)cc1)c1ccc(NC2=NCCCS2)cc1	-14%	?	.	1%	-4%
O=C(C[C@@H](C(=O)O)N1CCOCC1)c1ccccc1	.	.	-9%[9.22 µM]	.	.
COC(=O)CCCCCCCCC(=O)Nc1nc2ccccc2s1	-2%	-2%	22%	-1%	-1%
CC1CCCC(NC(=S)NC(=O)c2ccco2)C1C (stereo not drawn)	1%	.	.	.	.
COc1cccc(OC)c1OCCCOc1ccc([N+](=O)[O-])cc1Cl	-7%	-3%	-31%	5%	3%
O=C(COc1ccc(F)cc1)Nc1nc2c(s1)CCCC2	?	27µM*	.	?	?
Cc1ccc(-c2nc3ccccn3c2NCc2ccc3c(c2)OCO3)cc1	3%	12µM*	?	?	?
COc1cccc(C(=O)NC(=S)Nc2ccc(N(C)C)cc2)c1	?	12µM*	11µM*	?	3.5µM*
O=C(O/N=C1\CCCc2ccccc21)c1ccc(F)cc1	?	0.21µM*	12%	7%	-4%
N/C(=N\OC(=O)CCCOc1ccc(Cl)cc1Cl)c1ccncc1	0%	?	7%	-5%	-5%
O=c1oc2ccccc2cc1O	.	.	-5%	.	.
CC(C)(C)c1ccc(NC(=O)CON=C(N)c2ccccc2)cc1	2%	?	.	-2%	-2%
Clc1ccc(COn2c(-c3ccccc3)nc3ccccc32)cc1	-3%	-14%	-9%	-8%	-1%
COc1cc(C(=O)Oc2ccccc2/C=N/NC(=O)c2ccc(Cl)cc2)cc(OC)c1OC	?	6.7µM*	-101%	0%	-24%
O=C(N=Nc1c(O)[nH]c2ccccc12)c1cc(-c2cccs2)[nH]n1	2%	12µM*	.	?	17%
COc1ccc(NS(=O)(=O)c2cccc(C(=O)NC3CCC(O)CC3)c2)cc1 (stereo not drawn)	-7%	0%	.	2%	12%
Cc1ccc(C(=O)Nc2nc3ccc(S(C)(=O)=O)cc3s2)s1	16µM*	2.4µM*	11µM*	1.8µM*	1.4µM*
COc1ccc(C(=O)c2c[nH]c(C(=O)N=CN(C)C)c2)cc1	-15%	-17%	24%	28%	26%
CCOc1ccc(NC(=S)NC(=O)c2c(Br)cnn2C)c([N+](=O)[O-])c1	2%	6µM*	3%	8%	17%
CC(=O)c1ccc(NC(=O)c2nc3ccccc3nc2N2CCCCC2)cc1	.	-9%	.	.	.
O=C(Cn1ccn(-c2ccc(F)cc2)c(=O)c1=O)Nc1ccc(F)cc1	.	-2%	.	.	.
CCOC(=O)c1cc(/C(C)=N/OC(=O)c2ccc(C(C)(C)C)cc2)on1	1%	2%	.	0%	0%
Cc1cc2ccccc2n1CCNC(=O)c1cccs1	?	21µM*	-29%	?	?
O=C(Nc1nc(-c2ccc(-c3ccccc3)cc2)cs1)C1CCCO1 (stereo not drawn)	5%	8.5µM*	-27%	7%	0%
SMILES	ELG1 genotoxic	FLuc modulator	SMN2 splice enh	NPC1 promoter act	Rab9 promoter act
COc1ccc2c(c1)CCCC21NC(=O)N(CC(=O)NCc2cccs2)C1=O (stereo not drawn)	-1%	.	.	.	.
CC(/C=C/c1ccco1)=N/NC(=O)c1ccc(C)nc1	1%	4%	.	0%	3%
CCOC(=O)[C@H]1[C@H]2COc3ccc(OC)cc3[C@@H]2N2C(=O)CN(CC3CCCO3)C(=O)[C@@]12C (stereo partly drawn)	1%	0%	.	0%	-4%
CCOC(=O)c1cnn(-c2ncnc3c2oc2ccccc23)c1N	1.6µM*	1.1µM*	10µM*	1.3µM*	1.1µM*
COc1cc(/C=N/NC(=Nc2ccc(C)cc2)c2nc3ccccc3s2)ccc1O	2.6µM*	2.7µM*	-9%	28%	?
COc1ccc(N/N=C(/N=Nc2nc(C)cc(=O)[nH]2)c2ccccc2)cc1	2.6µM*	4.3µM*	-62%	?	-9%
O=C(CC1CCCC1)Nc1ccc(Br)cc1	?	17µM*	.	?	?
COC(=O)CSc1nc2ccc(C)cc2cc1C#N	?	?	2.8µM*	3.5µM*	0.79µM*
